# Assay results from article PMC7862700, “An all-to-all approach to the identification of sequence-specific readers for epigenetic DNA modifications on cytosine”.
# Assays:
# Experiment in all cases: DAPPL (digital affinity profiling via proximity ligation, sequencing); 10 mM Tris-HCl pH 7.5, 50 mM NaCl, 1 mM DTT, 4% glycerol, room temperature, 30 min; GST-TFs on glutathione beads, 16-mer random dsDNA library, 0.1% formaldehyde crosslink after washing; high values mean tight binding
# FEV = molecular target: T1, FEV (Homo sapiens, UniProt Q99581 1-238); settings: protein: recombinant; tags: N-terminal GST; dsDNA, one strand shown
# T1 sequence: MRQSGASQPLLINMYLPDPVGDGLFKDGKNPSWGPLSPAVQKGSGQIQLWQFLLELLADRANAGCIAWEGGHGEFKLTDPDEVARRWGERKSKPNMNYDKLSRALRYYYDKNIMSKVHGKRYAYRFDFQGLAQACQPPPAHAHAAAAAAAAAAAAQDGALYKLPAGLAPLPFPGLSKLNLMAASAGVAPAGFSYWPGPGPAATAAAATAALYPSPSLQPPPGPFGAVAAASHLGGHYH
# Method in brief: (§1)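 Binding signal is each hexamer's read frequency for a factor divided by its frequency in the tag-only sample. The factors were GST-fused human transcription factors from yeast, captured on glutathione beads, DNA-barcoded and pooled with that sample. Pools were incubated with 200 nmole of a random double-stranded 16-mer DNA library in Tris/NaCl/DTT/glycerol buffer at room temperature for 30 min, then washed, crosslinked with 0.1% formaldehyde, proximity-ligated with BsaI/T4 ligase (1 h, 37 °C), PCR-amplified and sequenced on an Illumina NextSeq500.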
# ETV5 = ETV5 (Homo sapiens, UniProt P41161 1-510); settings: protein: recombinant; tags: N-terminal GST; dsDNA, one strand shown
# Sequence of ETV5 (P41161 whole entry): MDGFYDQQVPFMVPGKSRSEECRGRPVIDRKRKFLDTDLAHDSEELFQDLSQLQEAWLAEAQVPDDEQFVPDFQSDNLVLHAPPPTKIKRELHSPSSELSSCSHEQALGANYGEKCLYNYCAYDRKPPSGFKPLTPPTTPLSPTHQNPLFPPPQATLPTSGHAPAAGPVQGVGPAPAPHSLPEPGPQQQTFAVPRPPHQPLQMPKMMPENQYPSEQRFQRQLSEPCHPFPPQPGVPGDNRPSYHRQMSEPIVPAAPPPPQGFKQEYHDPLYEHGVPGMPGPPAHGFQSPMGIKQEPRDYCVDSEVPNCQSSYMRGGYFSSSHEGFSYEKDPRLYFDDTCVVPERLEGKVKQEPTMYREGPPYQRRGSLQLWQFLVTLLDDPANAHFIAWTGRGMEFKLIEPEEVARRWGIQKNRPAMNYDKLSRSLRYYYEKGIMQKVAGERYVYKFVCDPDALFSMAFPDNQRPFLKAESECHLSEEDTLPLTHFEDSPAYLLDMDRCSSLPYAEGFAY
# Method in brief: as §1
# HSF1 = HSF1 (Homo sapiens, UniProt Q00613 1-529); settings: protein: recombinant; tags: N-terminal GST; chain copies: 3; dsDNA, one strand shown
# Sequence of HSF1 (Q00613 whole entry): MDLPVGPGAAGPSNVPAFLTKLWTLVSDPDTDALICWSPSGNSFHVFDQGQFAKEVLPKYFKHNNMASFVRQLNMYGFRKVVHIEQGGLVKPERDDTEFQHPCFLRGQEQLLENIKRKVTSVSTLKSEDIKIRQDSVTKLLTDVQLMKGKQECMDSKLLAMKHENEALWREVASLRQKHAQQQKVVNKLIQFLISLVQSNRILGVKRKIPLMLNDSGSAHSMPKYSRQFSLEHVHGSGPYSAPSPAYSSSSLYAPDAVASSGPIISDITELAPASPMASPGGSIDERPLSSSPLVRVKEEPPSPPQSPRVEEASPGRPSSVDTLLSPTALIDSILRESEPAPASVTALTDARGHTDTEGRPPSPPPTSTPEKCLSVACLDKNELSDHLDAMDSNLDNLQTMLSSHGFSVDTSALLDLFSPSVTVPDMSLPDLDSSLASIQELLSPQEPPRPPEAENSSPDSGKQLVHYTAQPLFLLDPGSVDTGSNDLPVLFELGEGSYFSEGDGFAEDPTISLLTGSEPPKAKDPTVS
# Method in brief: as §1
# SPIC = molecular target: T2, SPIC (Homo sapiens, UniProt Q8N5J4 1-248); settings: protein: recombinant; tags: N-terminal GST; dsDNA, one strand shown
# T2 sequence: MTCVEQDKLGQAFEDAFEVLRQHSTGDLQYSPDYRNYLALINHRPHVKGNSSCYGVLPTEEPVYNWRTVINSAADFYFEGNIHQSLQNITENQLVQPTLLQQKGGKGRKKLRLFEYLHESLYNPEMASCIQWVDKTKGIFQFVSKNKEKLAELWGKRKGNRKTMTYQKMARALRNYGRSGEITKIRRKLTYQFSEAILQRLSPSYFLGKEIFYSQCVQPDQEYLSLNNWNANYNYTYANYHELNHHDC
# Method in brief: as §1
# ELF4 = ELF4 (Homo sapiens, UniProt Q99607 1-663); settings: protein: recombinant; tags: N-terminal GST; dsDNA, one strand shown
# Sequence of ELF4 (Q99607 whole entry): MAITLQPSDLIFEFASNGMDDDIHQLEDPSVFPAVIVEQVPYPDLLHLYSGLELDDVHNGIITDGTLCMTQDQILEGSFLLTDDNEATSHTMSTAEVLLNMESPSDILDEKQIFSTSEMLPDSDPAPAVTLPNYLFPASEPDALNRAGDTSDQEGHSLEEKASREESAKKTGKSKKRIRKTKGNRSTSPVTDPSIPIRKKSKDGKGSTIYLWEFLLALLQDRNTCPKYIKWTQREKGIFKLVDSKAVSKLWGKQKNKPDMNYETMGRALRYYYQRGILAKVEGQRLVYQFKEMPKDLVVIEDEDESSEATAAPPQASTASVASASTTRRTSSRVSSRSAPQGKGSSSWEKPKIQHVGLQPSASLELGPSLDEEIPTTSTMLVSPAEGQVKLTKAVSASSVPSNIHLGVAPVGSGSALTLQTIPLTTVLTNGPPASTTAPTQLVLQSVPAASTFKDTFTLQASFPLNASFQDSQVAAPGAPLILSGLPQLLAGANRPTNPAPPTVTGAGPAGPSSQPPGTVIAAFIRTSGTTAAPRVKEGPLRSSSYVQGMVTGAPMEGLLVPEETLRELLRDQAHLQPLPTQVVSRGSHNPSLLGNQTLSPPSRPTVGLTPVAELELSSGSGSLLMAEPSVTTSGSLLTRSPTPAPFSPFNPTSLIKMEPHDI
# Method in brief: as §1
# ELK4 = molecular target: T3, ELK4 (Homo sapiens, UniProt P28324-2 1-405); settings: protein: recombinant; tags: N-terminal GST; dsDNA, one strand shown
# T3 sequence: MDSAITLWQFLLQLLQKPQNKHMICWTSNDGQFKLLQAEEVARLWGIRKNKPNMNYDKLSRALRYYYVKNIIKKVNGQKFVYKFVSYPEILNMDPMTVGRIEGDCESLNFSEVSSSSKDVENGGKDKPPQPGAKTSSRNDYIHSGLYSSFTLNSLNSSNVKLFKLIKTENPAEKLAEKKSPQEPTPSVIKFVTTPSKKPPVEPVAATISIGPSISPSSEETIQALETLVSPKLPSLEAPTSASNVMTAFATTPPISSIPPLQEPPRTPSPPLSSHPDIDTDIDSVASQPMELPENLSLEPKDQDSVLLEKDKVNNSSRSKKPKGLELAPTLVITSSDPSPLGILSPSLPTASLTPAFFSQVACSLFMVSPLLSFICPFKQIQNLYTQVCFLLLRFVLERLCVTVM
# Method in brief: as §1
# ETV2 = molecular target: T4, ETV2 (Homo sapiens, UniProt O00321 1-342); settings: protein: recombinant; tags: N-terminal GST; dsDNA, one strand shown
# T4 sequence: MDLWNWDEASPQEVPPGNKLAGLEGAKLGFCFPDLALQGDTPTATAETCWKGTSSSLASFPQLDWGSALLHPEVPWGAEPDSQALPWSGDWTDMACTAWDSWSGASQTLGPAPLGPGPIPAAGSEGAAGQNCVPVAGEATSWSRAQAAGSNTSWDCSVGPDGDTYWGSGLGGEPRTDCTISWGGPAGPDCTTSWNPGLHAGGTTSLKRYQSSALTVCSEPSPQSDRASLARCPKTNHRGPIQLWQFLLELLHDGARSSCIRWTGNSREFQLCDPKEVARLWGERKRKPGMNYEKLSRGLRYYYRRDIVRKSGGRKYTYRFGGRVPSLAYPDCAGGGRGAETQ
# Method in brief: as §1
# ELF3 = molecular target: T5, ELF3 (Homo sapiens, UniProt P78545 1-371); settings: protein: recombinant; tags: N-terminal GST; dsDNA, one strand shown
# T5 sequence: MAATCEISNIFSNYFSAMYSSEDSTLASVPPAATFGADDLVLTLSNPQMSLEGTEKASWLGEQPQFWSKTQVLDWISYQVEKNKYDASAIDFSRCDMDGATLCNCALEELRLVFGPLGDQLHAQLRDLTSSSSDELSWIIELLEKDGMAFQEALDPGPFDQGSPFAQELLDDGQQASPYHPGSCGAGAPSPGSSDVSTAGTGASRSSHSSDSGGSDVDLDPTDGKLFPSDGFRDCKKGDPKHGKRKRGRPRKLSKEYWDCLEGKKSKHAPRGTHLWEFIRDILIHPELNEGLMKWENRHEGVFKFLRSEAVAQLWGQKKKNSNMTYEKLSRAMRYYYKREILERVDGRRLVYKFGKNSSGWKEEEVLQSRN
# Method in brief: as §1
# CRX = CRX (Homo sapiens, UniProt O43186 1-299); settings: protein: recombinant; tags: N-terminal GST; dsDNA, one strand shown
# Sequence of CRX (O43186 whole entry): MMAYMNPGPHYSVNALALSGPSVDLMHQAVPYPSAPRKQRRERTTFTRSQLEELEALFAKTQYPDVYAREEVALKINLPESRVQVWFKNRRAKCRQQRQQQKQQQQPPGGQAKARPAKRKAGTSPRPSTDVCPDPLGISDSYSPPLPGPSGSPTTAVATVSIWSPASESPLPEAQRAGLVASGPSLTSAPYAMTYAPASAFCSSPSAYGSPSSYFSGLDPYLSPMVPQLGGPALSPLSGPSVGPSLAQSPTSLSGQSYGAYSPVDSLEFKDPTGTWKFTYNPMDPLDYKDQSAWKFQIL
# Method in brief: as §1
# ETV1 = ETV1 (Homo sapiens, UniProt P50549 1-477); settings: protein: recombinant; tags: N-terminal GST; dsDNA, one strand shown
# Sequence of ETV1 (P50549 whole entry): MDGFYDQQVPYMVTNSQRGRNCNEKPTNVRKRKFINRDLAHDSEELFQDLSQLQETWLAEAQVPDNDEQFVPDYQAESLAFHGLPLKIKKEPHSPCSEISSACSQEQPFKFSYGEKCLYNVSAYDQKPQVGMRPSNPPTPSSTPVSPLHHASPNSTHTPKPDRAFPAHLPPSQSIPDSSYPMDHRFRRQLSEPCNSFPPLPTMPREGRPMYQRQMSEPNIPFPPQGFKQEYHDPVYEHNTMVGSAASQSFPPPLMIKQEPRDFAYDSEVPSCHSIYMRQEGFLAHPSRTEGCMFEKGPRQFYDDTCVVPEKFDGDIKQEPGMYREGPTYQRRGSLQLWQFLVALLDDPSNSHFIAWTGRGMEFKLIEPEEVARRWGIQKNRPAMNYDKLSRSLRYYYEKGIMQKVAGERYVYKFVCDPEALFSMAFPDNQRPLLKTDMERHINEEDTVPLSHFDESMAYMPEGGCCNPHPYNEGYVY
# Method in brief: as §1
# ERF = molecular target: T6, ERF (Homo sapiens, UniProt P50548 1-548); settings: protein: recombinant; tags: N-terminal GST; dsDNA, one strand shown
# T6 sequence: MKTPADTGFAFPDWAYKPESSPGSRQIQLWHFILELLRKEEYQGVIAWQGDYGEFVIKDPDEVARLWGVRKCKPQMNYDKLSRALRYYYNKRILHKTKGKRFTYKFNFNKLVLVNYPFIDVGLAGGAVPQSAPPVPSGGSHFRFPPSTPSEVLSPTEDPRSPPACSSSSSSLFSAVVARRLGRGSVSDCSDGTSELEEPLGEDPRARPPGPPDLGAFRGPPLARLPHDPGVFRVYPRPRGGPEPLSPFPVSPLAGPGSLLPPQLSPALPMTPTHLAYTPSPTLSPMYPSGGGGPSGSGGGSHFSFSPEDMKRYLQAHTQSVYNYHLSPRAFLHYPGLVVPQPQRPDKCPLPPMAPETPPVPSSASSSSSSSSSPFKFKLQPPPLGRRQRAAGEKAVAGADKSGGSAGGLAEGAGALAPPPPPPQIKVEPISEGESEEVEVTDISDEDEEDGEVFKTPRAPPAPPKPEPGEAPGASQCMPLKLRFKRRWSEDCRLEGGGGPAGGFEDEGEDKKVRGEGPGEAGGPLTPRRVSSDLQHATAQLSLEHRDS
# Method in brief: as §1
# ETV3L = molecular target: T7, ETV3L (Homo sapiens, UniProt Q6ZN32 1-361); settings: protein: recombinant; tags: N-terminal GST; dsDNA, one strand shown
# T7 sequence: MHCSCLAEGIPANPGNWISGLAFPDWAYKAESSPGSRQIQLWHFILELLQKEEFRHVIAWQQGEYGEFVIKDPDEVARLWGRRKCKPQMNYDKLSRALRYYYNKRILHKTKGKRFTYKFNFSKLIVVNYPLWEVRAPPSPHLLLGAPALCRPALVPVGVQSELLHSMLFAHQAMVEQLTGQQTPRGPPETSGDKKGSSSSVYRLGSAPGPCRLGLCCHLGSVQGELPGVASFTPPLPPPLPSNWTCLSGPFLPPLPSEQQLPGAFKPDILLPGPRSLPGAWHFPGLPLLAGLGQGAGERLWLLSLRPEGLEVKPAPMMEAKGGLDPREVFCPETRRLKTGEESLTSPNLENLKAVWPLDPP
# Method in brief: as §1
# ETS2 = molecular target: T8, ETS2 (Homo sapiens, UniProt P15036 1-469); settings: protein: recombinant; tags: N-terminal GST; dsDNA, one strand shown
# T8 sequence: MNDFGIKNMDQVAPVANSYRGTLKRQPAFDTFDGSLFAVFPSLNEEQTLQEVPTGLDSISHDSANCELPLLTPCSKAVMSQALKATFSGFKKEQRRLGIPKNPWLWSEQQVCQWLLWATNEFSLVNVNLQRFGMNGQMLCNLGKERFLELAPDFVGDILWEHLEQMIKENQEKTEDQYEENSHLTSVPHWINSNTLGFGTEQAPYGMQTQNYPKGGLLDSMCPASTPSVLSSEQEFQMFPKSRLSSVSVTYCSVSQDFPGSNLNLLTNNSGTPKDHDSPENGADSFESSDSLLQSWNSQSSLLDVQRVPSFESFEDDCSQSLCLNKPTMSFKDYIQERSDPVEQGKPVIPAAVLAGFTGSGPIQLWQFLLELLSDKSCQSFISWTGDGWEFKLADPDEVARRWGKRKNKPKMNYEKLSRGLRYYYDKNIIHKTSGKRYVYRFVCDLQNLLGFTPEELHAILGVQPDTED
# Method in brief: as §1
# SPDEF = molecular target: T9, SPDEF (Homo sapiens, UniProt O95238 1-335); settings: protein: recombinant; tags: N-terminal GST; dsDNA, one strand shown
# T9 sequence: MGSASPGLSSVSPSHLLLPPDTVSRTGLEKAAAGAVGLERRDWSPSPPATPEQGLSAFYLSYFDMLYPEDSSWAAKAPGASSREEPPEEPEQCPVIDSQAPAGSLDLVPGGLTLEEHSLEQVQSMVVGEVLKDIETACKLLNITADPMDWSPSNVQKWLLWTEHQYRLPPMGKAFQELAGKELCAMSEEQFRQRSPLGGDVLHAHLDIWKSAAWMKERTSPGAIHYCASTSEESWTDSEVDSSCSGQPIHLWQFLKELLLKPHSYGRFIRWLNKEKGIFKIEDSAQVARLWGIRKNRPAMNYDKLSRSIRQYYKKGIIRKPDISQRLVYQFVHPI
# Method in brief: as §1
# ETV7 = molecular target: T10, ETV7 (Homo sapiens, UniProt Q9Y603 1-341); settings: protein: recombinant; tags: N-terminal GST; dsDNA, one strand shown
# T10 sequence: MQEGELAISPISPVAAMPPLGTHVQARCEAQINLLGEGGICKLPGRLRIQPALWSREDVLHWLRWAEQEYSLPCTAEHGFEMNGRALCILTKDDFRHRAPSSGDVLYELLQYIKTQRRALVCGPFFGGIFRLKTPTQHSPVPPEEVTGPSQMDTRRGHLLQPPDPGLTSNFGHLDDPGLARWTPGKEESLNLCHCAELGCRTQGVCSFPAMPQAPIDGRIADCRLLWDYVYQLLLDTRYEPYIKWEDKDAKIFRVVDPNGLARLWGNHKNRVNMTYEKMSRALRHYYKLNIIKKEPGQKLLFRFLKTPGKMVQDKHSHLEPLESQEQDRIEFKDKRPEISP
# Method in brief: as §1
# ELF5 = molecular target: T11, ELF5 (Homo sapiens, UniProt Q9UKW6-2 1-255); settings: protein: recombinant; tags: N-terminal GST; dsDNA, one strand shown
# T11 sequence: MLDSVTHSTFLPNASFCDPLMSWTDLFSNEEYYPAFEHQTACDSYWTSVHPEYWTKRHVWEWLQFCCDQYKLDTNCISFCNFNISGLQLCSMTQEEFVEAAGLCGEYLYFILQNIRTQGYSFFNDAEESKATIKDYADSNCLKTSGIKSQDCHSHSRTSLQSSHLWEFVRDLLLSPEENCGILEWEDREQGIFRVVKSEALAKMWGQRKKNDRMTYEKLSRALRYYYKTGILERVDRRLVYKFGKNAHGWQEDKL
# Method in brief: as §1
# ETV3 = molecular target: T12, ETV3 (Homo sapiens, UniProt P41162-2 1-143); settings: protein: recombinant; tags: N-terminal GST; dsDNA, one strand shown
# T12 sequence: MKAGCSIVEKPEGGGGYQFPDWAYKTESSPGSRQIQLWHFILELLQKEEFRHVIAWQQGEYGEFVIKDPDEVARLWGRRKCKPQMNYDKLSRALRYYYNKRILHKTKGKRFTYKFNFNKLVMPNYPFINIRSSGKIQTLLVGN
# Method in brief: as §1
# ETV6 = ETV6 (Homo sapiens, UniProt P41212 1-452); settings: protein: recombinant; tags: N-terminal GST; dsDNA, one strand shown
# Sequence of ETV6 (P41212 whole entry): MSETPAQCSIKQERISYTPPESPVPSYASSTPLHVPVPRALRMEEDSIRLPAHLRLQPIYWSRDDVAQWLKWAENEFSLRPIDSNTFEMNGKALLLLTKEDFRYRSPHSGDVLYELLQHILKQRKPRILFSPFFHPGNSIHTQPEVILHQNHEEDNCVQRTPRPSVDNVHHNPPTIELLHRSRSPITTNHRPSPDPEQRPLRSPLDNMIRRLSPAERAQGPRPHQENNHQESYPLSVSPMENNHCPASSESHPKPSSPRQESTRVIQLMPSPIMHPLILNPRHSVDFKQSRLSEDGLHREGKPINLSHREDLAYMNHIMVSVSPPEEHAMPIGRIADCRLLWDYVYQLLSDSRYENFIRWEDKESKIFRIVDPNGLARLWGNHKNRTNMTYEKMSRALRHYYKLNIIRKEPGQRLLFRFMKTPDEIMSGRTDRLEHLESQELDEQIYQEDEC
# Method in brief: as §1
sequence,measurement,setting,value
CCTGCT,binding signal,FEV,"1.67 fold enrichment (6-mer frequency, TF over GST control)"
same,binding signal,ETV5,"1.64 fold enrichment (6-mer frequency, TF over GST control)"
same,binding signal,HSF1,"1.34 fold enrichment (6-mer frequency, TF over GST control)"
same,binding signal,SPIC,"1.71 fold enrichment (6-mer frequency, TF over GST control)"
same,binding signal,ELF4,"1.69 fold enrichment (6-mer frequency, TF over GST control)"
same,binding signal,ELK4,"1.73 fold enrichment (6-mer frequency, TF over GST control)"
same,binding signal,ETV2,"1.59 fold enrichment (6-mer frequency, TF over GST control)"
same,binding signal,ELF3,"1.47 fold enrichment (6-mer frequency, TF over GST control)"
same,binding signal,CRX,"1.38 fold enrichment (6-mer frequency, TF over GST control)"
same,binding signal,ETV1,"1.68 fold enrichment (6-mer frequency, TF over GST control)"
same,binding signal,ERF,"1.53 fold enrichment (6-mer frequency, TF over GST control)"
same,binding signal,ETV3L,"1.65 fold enrichment (6-mer frequency, TF over GST control)"
same,binding signal,ETS2,"1.62 fold enrichment (6-mer frequency, TF over GST control)"
same,binding signal,SPDEF,"1.82 fold enrichment (6-mer frequency, TF over GST control)"
same,binding signal,ETV7,"1.65 fold enrichment (6-mer frequency, TF over GST control)"
same,binding signal,ELF5,"1.84 fold enrichment (6-mer frequency, TF over GST control)"
same,binding signal,ETV3,"1.67 fold enrichment (6-mer frequency, TF over GST control)"
same,binding signal,ETV6,"1.68 fold enrichment (6-mer frequency, TF over GST control)"
